# Only some compounds are listed: those with a hit (about 21% of all), similar ones and a draw of the others.
# Cycloheximide cs: Cycloheximide Counterscreen for Small Molecule Inhibitors of Shiga Toxin. cell reporter, cycloheximide protein synthesis inhibition counterscreen. max response, %. actives 12% (n = 300,000); in the data active = max response mostly above about 13%, no sharp cut-off; inactive = mostly below about 14%; also: read at 38.3 µM for the half of the compounds with a filed dose; 0% is about no effect
# Shiga inhibitor: A qHTS for Small Molecule Inhibitors of Shiga Toxin | AID 2315, 2010 | actives 9.2% (n = 290,000) | inhibition, % at 38.7 µM | Vero cells, Shiga toxin protein synthesis inhibition reporter; in the data active = inhibition mostly above about 28%, no sharp cut-off; inactive = mostly below about 43%; also: 0% is about no effect
# AMA1-RON2 inh: qHTS for Inhibitors of AMA1-RON; Towards Development of Antimalarial Drug Lead: Primary Screen | Plasmodium falciparum AMA1 (3D7) - RON2 peptide interaction | AlphaScreen AMA1-biotinylated RON2 peptide binding | Potency, µM (series often up to 58.2 µM), without a hit: at the top dose activity change, negative = inhibition, usual class: inhibitors | actives 0.2% (n = 360,000);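 also: potency is read from the fitted curve at half-maximal effect; 0% = vehicle wells and -100% = peptide control; nearly all actives have a fitted effect of over 45% in size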
#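 AMA1 (3D7) with his tag at 25 nM final met compounds first, then biotinylated RON2 peptide at 25 nM; detection used donor plus acceptor beads, 10 µg/mL apiece, read by AlphaScreen after 30 min at room temperature.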
# HCV inhibitor: qHTS Assay for Inhibitors of Hepatitis C Virus (HCV) | Huh7.5.1 HCVcc-Cre infection, luciferase reporter, 44 h | Potency, µM (highest dose often 41.8 µM), without a hit: top-dose activity change, negative = inhibition, actives largely listed as inhibitors | actives 3.4% (n = 340,000) | AID 651820, 2012; also: potency is read from the fitted curve at half-maximal effect; % is scaled to controls: 0 for no effect and ±100 for the full control effect
#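 Reporter virus HCVcc-Cre (~0.5 moi) infects cells exposed to compound; seeding density 1,000 cells/well with 4 h settling beforehand. Luminescence, 15 sec read, taken 44 h post-infection following a 15 min RT substrate incubation.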
# Pf growth 96h: Primary qHTS for delayed death inhibitors of the malarial parasite plastid, 96 hour incubation; AID 504834, 2011; P. falciparum luciferase reporter growth, 96 h; Potency, µM (series often up to 28.7 µM), inactives show at the top dose activity change, negative = inhibition, usual class: inhibitors; actives 6.9% (n = 320,000); also: potency is read from the fitted curve at half-maximal effect; % is scaled to controls: 0 for no effect and ±100 for the full control effect
#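 Readout is luminescence from an integrated firefly luciferase in P. falciparum. Red cells, 2% hematocrit and 0.05% parasitemia final, were cultured with compound through two parasite generations (96 hours) at 37 C, 5% CO2.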
# Pf growth 48h: Primary qHTS for delayed death inhibitors of the malarial parasite plastid, 48 hour incubation; AID 504832, 2011; P. falciparum luciferase growth in erythrocytes, 48 h; Potency, µM (top dose mostly 28.7 µM), for inactives: at the highest dose activity change, negative = inhibition, most hits filed as inhibitors; actives 5.9% (n = 310,000); also: potency is read from the fitted curve at half-maximal effect; % is scaled to controls: 0 for no effect and ±100 for the full control effect
#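 Growth was read as firefly luciferase luminescence after a 48 h, 37 C, 5% CO2 exposure of compounds to reporter-bearing P. falciparum cultures (0.1% parasitemia, 2% hematocrit final) in Albumax-supplemented RPMI 1640.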
# * = called active by the depositor; ? = inconclusive; nt = no result given; + = active, no number; [ ] = dose if it differs, or a comment. Unless noted, calls follow the shape of the dose curve; as a rule, active = well fitted curve in the direction sought with a large enough effect; inconclusive = small, poorly fitted or top-dose-only effect, or another doubt; inactive = no such curve, though single readings can be large; an effect the other way counts as inactive or inconclusive.
SMILES,Cycloheximide cs,Shiga inhibitor,AMA1-RON2 inh,HCV inhibitor,Pf growth 96h,Pf growth 48h
CC(C)(C)C(=O)N(Cc1ccc(Cl)cc1)c1cnccn1,-1.9,-4.5,-0.6%,?,5.22µM*,3.29µM*
O=C1CC(c2ccc(F)cc2)c2cc3c(cc2N1)CCC3 (centres undefined),-4.3,-10.0,-8.2%,?,25.3%,14.7µM*
CC(C)COc1ccc(/C(=N/O)c2ccccc2)cc1,29.7*,38.3,-6.2%,-15.2%,-4.0%,nt
CCN1C(=O)S/C(=C/c2ccsc2)C1=O,26.3,76.9,-15.5%,1.7%,nt,31.5%
CCC(C(=O)Nc1ccc(S(=O)(=O)Nc2ncccn2)cc1)c1ccccc1 (centres undefined),-1.8,9.5,3.6%,8.4%,?,?
O=c1c(O)c(-c2ccccc2O)oc2cc(O)cc(O)c12,-4.4,-3.2,nt,nt,nt,nt
Cn1cc(-c2coc3c(C(=O)NCc4cccc(Cl)c4)cccc23)cn1,nt,nt,6.0%,nt,nt,nt
COC(=O)c1c(C)oc(C)c1S(=O)(=O)NC(c1ccccc1)c1ccccc1,-1.2,17.3,5.8%,?,?,?
COc1ccc(/C=C2\SC(=S)N(CCC(=O)Nc3ccc(O)cc3)C2=O)cc1,2.7,2.6,-3.8%,?,?,56.7%
CCOc1cccc2oc(-c3ccccc3Cl)cc(=O)c12,58.9*,+,nt,nt,nt,nt
S=C(NCc1cccs1)Nc1cccc(Cl)c1Cl,29.5*,45.4*,33.7%,-22.2%,-5.6%,24.8%
Cc1cc(NC(=O)c2ccc(Cl)cc2)cc(C)c1OCC(=O)N1CCOCC1,32.7*,76.7*,6.5%,nt,0.0%,-3.2%
Cc1cccc(NC(=O)c2nc[nH]c2C(=O)N2CCc3ccccc3C2)c1,nt,nt,62.9%,2.6%,?,4.7%
CCN(CC)C(=O)CSc1nc2c(sc(=S)n2Cc2ccco2)c(=O)n1-c1ccccc1,-1.9,-10.7,-4.3%,-25.4%,7.38µM*,?
O=C1c2ccccc2S(=O)(=O)N1CCS(=O)(=O)c1ccc(F)cc1,6.9,10.1,26.5%,15.7%,33.0%,38.7%
Cc1ccc(C)c(OCc2cc(C(=O)NC(c3ccccn3)C(F)(F)F)no2)c1 (centres undefined),nt,nt,45.3%,?,nt,nt
CCC1S/C(=N/N=C/c2ccco2)N(Cc2ccc(F)cc2)C1=O (centres undefined),11.9,24.5,-2.7%,-13.7%,?,?
Cc1nc(-c2ccccc2)sc1C(=O)Nc1ccccc1F,46.3*,28.8,8.9%,-11.2%,-0.6%,-25.1%
COCCOCC(O)CN1CCN(c2ccccc2)CC1 (centres undefined),-4.4,-11.0,-16.4%,0.7%,?,22.4%
Cc1ccc(C(=O)NCC(C)NC(=O)c2ccc(C)c([N+](=O)[O-])c2)cc1[N+](=O)[O-] (centres undefined),nt,nt,-1.4%,-12.9%,nt,nt
Cc1c(NC(=O)c2ccc(CC(C)C)o2)c(=O)n(-c2ccccc2)n1C,1.4,-2.0,-2.7%,7.3%,?,-14.3%
O=C(NCCOC12CC3CC(CC(C3)C1)C2)c1cccc(Br)c1,15.5,10.4,3.9%,?,4.15µM*,9.28µM*
Cc1ccc(C2CC(c3ccccc3)n3ncnc3N2)cc1 (centres undefined),-4.5,-6.0,-4.4%,-3.0%,13.1µM*,-2.0%
COc1ccc(C(C(=O)NC2CCCCC2)N(C(=O)CCl)c2cccc(Cl)c2)cc1 (centres undefined),5.5,10.0,-8.9%,1.58µM*,?,?
Cc1ccc(C(=O)NC(Cc2c[nH]c3ccccc23)C(=O)O)cc1 (centres undefined),-1.1,-8.3,-1.6%,4.8%,nt,10.9%
SMILES,Cycloheximide cs,Shiga inhibitor,AMA1-RON2 inh,HCV inhibitor,Pf growth 96h,Pf growth 48h
CCCCCNc1nc(-c2ccccc2)cs1,41.6*,80.1*,nt,nt,nt,-5.7%
COc1ccc(OC)c(S(=O)(=O)Nc2cc3c4c(c2)C(C)C(=O)N4CCC3)c1 (centres undefined),nt,nt,0.8%,-24.4%,-18.7%,?
CCn1cnc2cc(NC(=O)COc3ccc(C)cc3)ccc21,nt,nt,21.3%,-10.8%,nt,nt
CCOc1ccc(N=C(NN)c2ccc3ccccc3n2)cc1,43.8*,31.0*,35.2%,?,-2.8%,84.8%
CCN(CC)c1ccc(S(=O)(=O)N2CCOCC2)cc1NC(=O)COC(=O)C1=COCCO1,nt,nt,-4.1%,-4.7%,nt,nt
Cc1ccc(-c2cc(C(=O)NCCCN3CCOCC3)no2)cc1,-2.0,-7.9,-0.2%,-19.0%,nt,?
Cc1ccc(N=C2NC(=O)/C(=C\c3ccc(C)s3)S2)cc1,-0.4,6.6,-13.9%,8.1%,1.65µM*,?
COCC1CCN(C(=O)c2ccc(OC)c(OC3CCN(C(C)C)CC3)c2)CC1,16.1,18.6,-4.2%,nt,3.29µM*,14.4%
COc1cccc(CN(C)C(=O)c2ccc(Cl)c(S(=O)(=O)N3CCCCCC3)c2)c1OC,nt,nt,-2.7%,?,nt,nt
O=[N+]([O-])c1ccc(N/N=C/c2ccccc2O)cc1,65.0*,89.1*,19.1%,?,35.7%,?
COc1ccc(CC(=O)n2[nH]c(=O)ccc2=O)cc1OC,15.2,41.0*,59.0%,2.0%,23.1%,9.9%
Cc1ncc(CN2CCC(C(=O)Nc3cccc(-c4cscn4)c3)CC2)cn1,-2.3,-5.2,-17.7%,?,?,48.6%
Cc1ccc(F)c(C2C3C=CCCC3(C)C(=O)N2Cc2ccccc2)c1 (centres undefined),-6.1,5.7,nt,nt,nt,nt
O=C(C(Cc1ccccc1)N1C(=O)c2ccccc2C1=O)N1CCc2ccccc21 (centres undefined),-2.6,10.5,6.5%,-14.7%,?,14.7µM*
CC1c2cc3c(cc2CCN1C(=O)c1ccc(Br)cc1)OCCCO3 (centres undefined),1.3,-1.3,-20.0%,-5.4%,?,-20.9%
O=C(NCC(c1ccco1)N1CCc2ccccc2C1)c1ccc(Cl)c([N+](=O)[O-])c1 (centres undefined),nt,nt,-10.3%,?,0.5%,?
COC(=O)c1ccc(OCCOc2ccccc2)cc1,22.1*,59.1*,21.1%,2.1%,68.8%,nt
Cc1ccc(NC(=O)c2onc(C)c2Cl)cc1,30.2*,62.3*,18.5%,9.2%,-45.3%,nt
COc1ccc(NC(=O)c2sccc2C)c([N+](=O)[O-])c1,32.1*,86.7,0.0%,-7.6%,-1.8%[5.75 µM],42.0%
O=C(CSc1ccc(F)cc1)N1CCOCC1,-2.7,-2.6,-4.3%,5.5%,25.8%,14.1%[0.00184 µM]

# Source: PubChem BioAssay (National Center for Advancing Translational Sciences (NCATS))
